Experimental data reported in PubChem BioAssay AID589 (National Center for Advancing Translational Sciences (NCATS), 2007).
About 6,200 (11%) of roughly 59,000 compounds were called active. Inconclusive results (about 9%) are left out. No stated cut-off is given here; in the data, active means max dye-equivalent concentration above about 10 nM; inconclusive means mostly about 1.1 nM to 9.6 nM; inactive means weaker than that. The entries come from a sample that favours actives as a whole. A structure can be active in one record and inactive in another.

assay: qHTS Assay for Spectroscopic Profiling in 4-MU Spectral Region; conditions: compound autofluorescence, 340/450 nm, 4-MU equivalents; active compounds read high
Excerpt: NIH Molecular Libraries Screening Centers Network [MLSCN] NIH Chemical Genomics Center [NCGC] […] Occasionally, the artifactual effect may originate from the compounds own spectral or other biophysical properties which generally tend to track its assay concentration. Pre-screening/profiling the library with respect to the compounds spectral properties should help one exclude false positives early on. While the most informative fluorescent profiling data set is obtained by performing a full excitation and emission scan of each well by using a monochromator-based plate reader, such an approach is practical only on a very limited scale as scanning each well requires long time. An alternative approach, applied here, is to perform plate reader scans using selected excitation and emission wavelength pairs to generate a multidimensional relational database that correlates compound concentration and the respective relative fluorescence intensity at a given wavelength set. A standard curve of 4-methylumbelliferone (4-MU) present on each plate as six-point concentration series, was used to compute a normalized fluorescence response, termed dye-equivalent concentration, for each compound at each concentration.
NCGC Assay Protocol Summary: Buffer: 100 mM Tris buffer, pH 8.0 Dye standard plate: The wells in columns 1 through 4 of a Kalypsys polypropylene 1536-well compound plate were filled with standard solutions of fluorophore corresponding to the spectral region of interest. Solutions of 4-MU were placed in the following wells: A1, B1: 3 mM, A2, B2: 300 uM, A3, B3: 30 uM, A4, B4: zero (DMSO), C1, D1: 3 uM, C2, D2: 900 nM, C3, D3: 300 nM, C4, D4: zero (DMSO). Assay Steps: Six uL of buffer were dispensed to 1536-well Greiner black plates. Compounds and dye standards (23 nL) were transferred via Kalypsys PinTool. The plates were incubated for 15 min at room temperature, and then read on ViewLux (Perkin-Elmer) High-throughput CCD imager using 340 nm and 450 nm excitation and emission filter set. Keywords: NIH Roadmap, MLSCN, MLI, MLSMR, qHTS, NCGC, Fluorescent Profiling, 4MU, 4-MU

Structure (SMILES)	max dye-equivalent concentration	outcome
C/C(CCc1c[nH]c2ccccc12)=N\O	13 nM (active)	–
CC(C)(O)/C=C\C(=O)[C@](C)(O)[C@H]1[C@H](O)C[C@]2(C)[C@@H]3CC=C4[C@@H](C=C(O)C(=O)C4(C)C)[C@]3(C)C(=O)C[C@@]12C	inactive	–
NCC[Se][Se]CCN	inactive	–
Cc1ccc(S(=O)(=O)O[C@H]2CN3CCC2CC3)cc1	inactive	–
COC(=O)C(O)(c1ccc(NC(=O)c2ccco2)c(OC)c1)C(F)(F)F (stereo unspecified)	inactive	–
C[C@@]12CC[C@H]3[C@@H](CC[C@]4(O)C[C@H](O)CC[C@@]34C=O)[C@]1(O)CC[C@@H]2C1=CC(=O)OC1	inactive	–
CC1=CC(=O)C2=C(C)C[C@H](O)[C@@H]3[C@@H](OC(=O)[C@H]3C)[C@H]12	inactive	–
O=C(Nc1cccc(F)c1)N1CC[C@@]2(CCCN(C(=O)Oc3ccccc3)C2)C1	inactive	–
CSC1=NP(=S)(SC)N(C)c2nc3n(c21)CCC3 (stereo unspecified)	22 nM (active)	–
C[C@]12CC[C@H](O)CC1=CC[C@@H]1[C@H]2CC[C@]2(C)C(=O)CC[C@H]12	inactive	–
CC(=O)O[C@H]1CC[C@@]2(C)[C@@H](CC[C@H]3[C@H]2CC(=O)[C@]2(C)[C@@H]3C[C@@H](N3CC3)[C@H]2C(C)=O)C1	inactive	–
CC(C)(O)[C@H]1[C@H]2OC(=O)[C@@H]1[C@]1(O)C[C@H]3O[C@]34C(=O)O[C@H]2[C@]14C	inactive	–
C[C@@]12CC[C@H](O)C[C@@H]1CC[C@@H]1[C@@H]2CC[C@@]2(C)[C@@H](C3=CC(=O)OC3)[C@H](O)C[C@]12O	inactive	–
CS(=N)(=O)CC[C@H](N)P(=O)(O)O (stereo partly specified)	inactive	–
O=C(O)C(=O)Cc1ccc2c(c1)OCO2	inactive	–
CCNC[C@H](O)c1cccc(O)c1	inactive	–
c1csc(CN2CC3(CCNCC3)C2)n1	inactive	–
CN1[C@@H]2CC[C@H]1CC(OC(=O)c1cc(Cl)cc(Cl)c1)C2 (stereo partly specified)	inactive	–
N[C@H](C(=O)O)c1cc(=O)[nH]o1	inactive	–
c1csc(CN2CCCC3(CCNCC3)C2)n1	inactive	–
NCCc1ccc(S(=O)(=O)F)cc1	inactive	–
CCN(CC)CCn1ncc2c(N)ncnc21	inactive	–
NCCc1c[nH]c2ccc(O)cc12	inactive	–
CCN1c2nc3c(C)cccn3c(=O)c2CC2(C(=O)N(C)C(=O)N(C)C2=O)C1C (stereo unspecified)	29 nM (active)	–
CCN1C[C@@]2(COC)CC[C@H](OC)[C@]34[C@@H]1[C@]1(OCO[C@@]15C[C@@H](OC)C1C[C@H]3[C@H]5[C@@H]1OC)[C@H](O)[C@@H]24	inactive	–

Structure (SMILES)	max dye-equivalent concentration	outcome
C[C@H]1CC[C@@]2(NC1)O[C@@H]1C[C@H]3[C@@H]4CC=C5C[C@@H](O)CC[C@]5(C)[C@@H]4CC[C@]3(C)[C@@H]1[C@@H]2C	inactive	–
CCN1C[C@]2(C)CC[C@H](O)[C@@]34[C@@H]5CC6[C@@H](OC)C[C@@](O)([C@@H]5[C@@H]6O)[C@H](C[C@@H]23)[C@H]14	inactive	–
COc1ccc(C2NCc3ccc4c(c3-n3cccc32)OCO4)cc1OC (stereo unspecified)	inactive	–
O=C(c1cc2nc(-c3ccccc3)cc(-c3ccccc3)n2n1)N1CCC2(CC1)OCCO2	64 nM (active)	–
CC(C)CCC1(CCN)C(=O)NC(=O)NC1=O	inactive	–
CN1CCN(C(=O)O[C@@H]2c3nccnc3C(=O)N2c2ccc(Cl)cn2)CC1	inactive	–
NC(=O)c1ccc(OC[C@H](O)CN2CC=C(c3ccc(F)cc3)CC2)cc1	inactive	–
O=C(c1cc(-c2ccncc2)nc2ccccc12)N1CCC2(CC1)OCCO2	inactive	–
Cc1cccc(-n2c(C)nc3cc(C(=O)N4CCC5(CC4)OCCO5)ccc32)c1	inactive	–
CC[C@@](O)(C(=O)O)c1cc2n(c(=O)c1CO)Cc1cc3ccccc3nc1-2	840 nM (active)	–
C=CCN1C(=O)C2(C(C(=O)OCC)=C(N)Oc3c2c(=O)oc2ccccc32)c2ccccc21 (stereo unspecified)	inactive	–
CCOC(=O)c1c(N)n(Cc2ccccc2)c2nc3ccccc3nc12	1100 nM (active)	–
COc1cc(C[C@H](C)N)c(OC)cc1I	inactive	–
c1ccc(CN2CC[C@@]3(CCCNC3)C2)cc1	11 nM (active)	–
CC(=O)c1c(O)c(C)c(O)c(Cc2c(O)c3c(c(C(=O)/C=C\c4ccccc4)c2O)OC(C)(C)C=C3)c1O	inactive	–
C[N+]1(C)C2CC(OC(=O)C(CO)c3ccccc3)CC1[C@@H]1O[C@H]21 (stereo partly specified)	inactive	–
CC(=O)NBr	inactive	–
CC[C@]1(O)C(=O)OCc2c1cc1n(c2=O)Cc2cc3ccccc3nc2-1	2300 nM (active)	–
c1ccc2c(c1)[I+]c1ccccc1-2	inactive	–
NC[C@H](O)c1ccc(O)cc1	inactive	–
CCOC(=O)c1c(-c2ccccc2)oc2ccc(OC(=O)N(C)C)cc12	50 nM (active)	–
O=C1C2CCN(CC2)C1(CO)CO	inactive	–
C[C@]12CC[C@H](O)C[C@@H]1CC[C@H]1[C@H]2CC[C@]2(C)C(=O)CC[C@@H]12	69 nM (active)	inactive
C[C@H](Br)C(=O)N[C@H](CO)C(=O)O	inactive	–
c1ccc(N2CC[C@@]3(CCCNC3)C2)nc1	inactive	–
